The supplement of paper PMC6555819

Tests used:
Test in all cases: PBM binding z-score (relative to random genomic background probes); higher = stronger binding; sequences stand for … in GC…GCGATTGACAGCGTAGAATGAAGG
[1] = system: RARb homodimer (NR concentration 270 nM)
Method in brief: (§1)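 The probes on custom Agilent 4×180K protein-binding microarrays were double-stranded, with 34-nt variable regions bearing direct-repeat seeds, single-nucleotide variants, half-site ablations and random human genomic background sequences. Incubation lasted 1 h with ligand-free nuclear receptor dimers in PBS pH 7.4, 2% milk, 0.02% Triton X-100, 1 mM DTT, 0.2 mg/mL BSA and 0.4 mg/ml salmon testes DNA. Antibodies against each partner (one per run) detected bound dimers, and fluorescence scans were regression-normalized. Binding z-scores take the random background probes as reference.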

[2] = system: RARg:RXRa (NR concentration 270 nM, RXRa partner concentration 90 nM)
Method in brief: as §1

[3] = system: RARg homodimer (NR concentration 270 nM)
Method in brief: as §1

[4] = system: RXRa DBDmut IVT, anti-RXR (DBD mutation: RXRa K156A/R161A, NR concentration 90 nM)
Method in brief: as §1

[5] = system: RXRa homodimer (NR concentration 180 nM)
Method in brief: as §1

[6] = system: THRa:RXRa (NR concentration 90 nM, RXRa partner concentration 90 nM)
Method in brief: as §1

[7] = system: THRa homodimer (NR concentration 90 nM)
Method in brief: as §1

[8] = system: VDR:RXRa (NR concentration 270 nM, RXRa partner concentration 90 nM)
Method in brief: as §1

[9] = system: VDR homodimer (NR concentration 270 nM)
Method in brief: as §1

Sequence | PBM binding z-score [1] | PBM binding z-score [2] | PBM binding z-score [3] | PBM binding z-score [4] | PBM binding z-score [5] | PBM binding z-score [6] | PBM binding z-score [7] | PBM binding z-score [8] | PBM binding z-score [9]
ATCTCTAGGTAAGATTCAGTTCAGTGAAGAACGC | 0.59 | 0.513 | 0.134 | 0.381 | 0.0885 | 0.976 | 0.542 | 0.961 | 1.31
CAAACTAGGTCACCGGAAGCTCAAAGTCCGCATG | 3.48 | 4.84 | 5.66 | 1.98 | 3.81 | 3.38 | 1.92 | 2.23 | 0.814
ATCTCTAGGTAAAAGTTCAGGGAATCCCGAGGAT | 2.58 | 2.3 | 2.18 | 0.858 | 2.15 | 1.54 | 0.461 | 1.54 | 1.7
CGAACTAGGTCAGAACAGGCCAGTGAAGGATGAT | 2.09 | 2.58 | 2.86 | 0.213 | 1.28 | 2.53 | -0.201 | 0.281 | -0.281
ACAGAAAGGTGATGAAGGTAACTCAGGCTATCAT | 0.99 | 1.18 | 1.35 | 0.11 | 1 | 1.44 | 0.0697 | 1.2 | -0.00913
TAGCCCAGGTCATTGGGCCAGTATAGTACGCATC | 2.76 | 3.9 | 4.11 | 2.29 | 3.37 | 3.36 | 1.65 | 3.03 | 2.16
TCGAGTAGGTTAGTCGGTGCATTCAGCCAACATA | -0.0982 | -0.434 | -0.407 | 0.415 | -0.152 | -0.374 | -0.377 | 3.31 | 0.902
CGTCCAAGGTCAGCAGGTCAGTCAAAGCGACGTG | 5 | 6.35 | 7.05 | 2.69 | 4.85 | 3.74 | 2.35 | 4.02 | 2.03
AGAACGAGGGCACGCTGAGTTGATTGCAGAGTAG | 1.13 | 1.93 | 2.38 | 1.87 | 1.27 | 1.86 | -0.121 | 2.04 | 2.17
TCATATAGGTAAAAGGTGAAAGACGGTGTGGTAA | 1.74 | 2.01 | 0.857 | 1.7 | 3.05 | 1.55 | 0.208 | 1.57 | 0.152
ACTAGCCGGCCAAGTTTGGGTCACTCAAACAAAG | 2.27 | 1.35 | 1.48 | -0.475 | 0.851 | 2.15 | 1.23 | 0.6 | 0.121
ATATGTAGGTTAAGAGTCATTCAGGTTGGTTCGC | 1.26 | 1.23 | 1.13 | 0.882 | 1.53 | 1.24 | 0.283 | 1.6 | 1.24
ATCTCTAGGTAAGACTCAGTTCAGTTAAGAACGC | 0.724 | 0.306 | 0.466 | 0.735 | -0.175 | 1.44 | 0.728 | 1.12 | 1.6
GGAACGAAGGCAAGTTGATAGCAGAGTTTGATGG | -0.711 | -0.376 | -0.138 | 0.098 | -0.667 | -0.824 | -1.3 | -0.696 | -0.0459
TAGGCTAGGTCATGCGGGCCAGTATAGTGTCGGC | 3.1 | 3.73 | 4.44 | 0.47 | 3.14 | 2.77 | 0.748 | 2.63 | 0.519
ATATGTAGGTTACACCCGGGTCATTCAGGCTATG | 3.06 | 3.97 | 2.06 | 0.528 | 3.23 | 3.77 | 2.45 | 4.27 | 2.67
ATCGAAAGGTGGAGGTGAGTATAGAGAAAGGGAA | 1.16 | 0.536 | 0.711 | -0.665 | 0.164 | 0.67 | 0.48 | 0.346 | 0.297
CCTACTGGGCCACGAAAGGTCATTGACTCAGTGA | 4.8 | 4.9 | 4.53 | 0.581 | 4.92 | 3.77 | 0.711 | 4.12 | 2.15

Sequence | PBM binding z-score [1] | PBM binding z-score [2] | PBM binding z-score [3] | PBM binding z-score [4] | PBM binding z-score [5] | PBM binding z-score [6] | PBM binding z-score [7] | PBM binding z-score [8] | PBM binding z-score [9]
TCGAGTAGGTTACCAATGGGGCATTCGGCTTTCT | 0.464 | 1.01 | 0.0889 | 0.423 | 0.335 | -0.119 | -0.584 | 0.0858 | -0.411
TCTTGTAGATCAAAGGTTACGAAAGCCGAAGCCT | 1.9 | 2.29 | 1.06 | 0.663 | 3.64 | 1.66 | -0.301 | 1.6 | -0.125
CCTAGTTAGTCAAGGTCACACACGCTATAGGTAC | 4.28 | 4.36 | 4.31 | 2.45 | 4.3 | 4.27 | 4.29 | 4.26 | 3.3
CCTATTAGTTGACCAAAAGGGCAACCGAAGCTCG | 3.11 | 2.31 | 1.84 | 0.787 | 1.09 | 0.99 | 0.0968 | 0.901 | 0.7
TGAGACAGGTGAAGGTAACTCAGGTACGCAGTCG | 0.449 | 0.201 | 0.61 | -1.52 | 0.312 | 1.18 | -0.173 | -0.109 | -0.0182
AGAACGAGGGCAATGAGTTGATAGCACGGGTGGC | 0.844 | 0.952 | 1.54 | 1.78 | 0.91 | 0.824 | -0.00899 | 4.96 | 2.26
TAGCCTAGGTCAGATCGGGCCAGTAAACGCTATA | 1.72 | 2.66 | 3.21 | -0.396 | 1.32 | 3.89 | -0.219 | 0.5 | -0.568
TCTTGGAGGACACGAAAGGTCAGAGCTCGACATC | 4.63 | 5.1 | 5.47 | 1.26 | 4.25 | 3.89 | 1.31 | 3.58 | 1.48
CCTAGGAGGCCAGGGTCACTCAAGCATTTCGCTT | 2.95 | 2.9 | 2.55 | -0.274 | 3.08 | 2.8 | 0.866 | 2.44 | 1.02
CCTGCTAGGTCAATGGTCAGGTAAAGCAGCTCGC | 2.93 | 3.45 | 4.27 | 1.52 | 2.28 | 2.65 | 1.34 | 0.722 | 0.248
CCGACTGGGGCAGAAAGGTTATCATACCATCCGG | 1.91 | 1.48 | 1 | -0.376 | 1.67 | 0.759 | -0.293 | 0.932 | -0.196
TGAATGAGGTTAAAGATCATGGAACGTGGCGTCG | 0.734 | 2.46 | 1.32 | 0.839 | 4.34 | 2.79 | 0.35 | 2.05 | 0.314
GCGAGTGGGGCAAAGCAGGTTACCATAAGGTTGG | 1.29 | 0.324 | 0.332 | -0.292 | 0.339 | 2.93 | 0.0981 | 0.296 | -0.134
CCTGATAGGTCATGGTCAGCTAATCTACAGTATG | 3.69 | 5.08 | 5.2 | 1.57 | 5.33 | 2.46 | 0.212 | 2.95 | 0.195
TCTTGTAGATCAATAGAGGTTAATAAAGTGCGCT | 1.15 | 0.715 | 0.545 | 0.551 | 1.33 | 2.36 | -0.525 | 1.84 | 0.459
CCTGCTAGGTCAATGGTCCGCTAAAGCAGCTCGC | 2.71 | 3.34 | 3.91 | 1.71 | 1.57 | 2.19 | 0.549 | 0.759 | -0.203
GCTACTTGGTCAGTAAAAGGTCACACACCGGTCG | 5.14 | 5.37 | 5.09 | 0.64 | 5.41 | 3.55 | 2.08 | 4.16 | 2.09
GCGACTGGGGCACAGCAGGTTACCATAAGGTTGG | 1.23 | 0.566 | 0.841 | -0.647 | 0.331 | 2.47 | -0.0588 | -0.208 | -0.59
